# Data published in PubChem BioAssay (NCI).
# This is part of a sample that, as a whole, favours compounds with a hit. Of some 79,000 tested, about 15% had one in any assay. Unmarked numbers belong to inactive results. Active and inactive are the calls of the source. Cut-off read from the data, not from the text of the source: active = growth inhibition above about 70%; inactive = the rest.
# Tests used:
# [1] = NCI Yeast Anticancer Drug Screen. Data for the rad50 strain (AID 155);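 note: 0% = growth of vehicle-only cultures of the same strain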; settings: S. cerevisiae rad50 strain growth inhibition; at 50.0 µM; active compounds read high
# Procedure, shortened: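 Growth of the mutant yeast was measured after compound exposure and referenced to vehicle-treated cultures.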
# [2] = NCI Yeast Anticancer Drug Screen. Data for the mec2-1 strain (AID 157); settings: S. cerevisiae mec2-1 strain, at 50.0 µM, active compounds read high
# Procedure, shortened: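 Strain: mec2-1 (DNA repair/cell cycle alteration). Compound exposure, then growth measured; inhibition expressed relative to vehicle.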
# [3] = NCI Yeast Anticancer Drug Screen. Data for the sgs1 mgt1 strain (AID 161);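 note: 0% = growth of cultures given vehicle only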; settings: S. cerevisiae sgs1 mgt1 strain, at 50.0 µM, active compounds read high
# Procedure, shortened: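 Read-out: growth inhibition vs vehicle controls. Cells: mutant yeast strain deficient in DNA damage repair.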
# [4] = NCI Yeast Anticancer Drug Screen. Data for the cln2 rad14 strain (AID 165);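 note: 0% = growth equal to vehicle treated cultures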; settings: S. cerevisiae cln2 rad14 strain, at 50.0 µM, active compounds read high
# Procedure, shortened: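 Compounds are applied to the cln2 rad14 yeast strain, and growth is then compared with that of vehicle-treated cultures to give inhibition.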
# [5] = NCI Yeast Anticancer Drug Screen. Data for the bub3 strain (AID 167); settings: S. cerevisiae bub3 mutant strain, at 50.0 µM, active compounds read high
# Procedure, shortened: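 Whole-cell yeast assay. The mutant strain was incubated with compounds, and growth inhibition was determined by comparison with vehicle-treated cells.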
# [6] = NCI Yeast Anticancer Drug Screen. Data for the mlh1 rad18 strain (AID 175); settings: S. cerevisiae mlh1 rad18 strain growth inhibition; at 50.0 µM; active compounds read high
# Procedure, shortened: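 Read-out is yeast growth inhibition, calculated against vehicle-only controls. The compound was applied to a strain engineered with DNA damage repair alterations.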
SMILES,growth inhibition [1],growth inhibition [2],growth inhibition [3],growth inhibition [4] [%],growth inhibition [5] [%],growth inhibition [6]
O=C(NCCNCCNC(=O)C(F)(F)F)C(F)(F)F,-9.75%,-16.9%,-4.4%,12.8,-1.5,-41.6%
Nc1c(Cl)ncnc1NCCc1ccccc1,-3.35%,-16.1%,-15.4%,-45.1,-11.8,-11.8%
O=C(Cc1csc(N=Nc2c(O)[nH]c3ccccc23)n1)Nc1ccccc1,-16.2%,-24.4%,-6.35%,-8.75,-7.05,10.9%
CC(C)=NNC(=O)COCC(=O)NN=C(C)C,0.25%,-4.45%,-1.35%,-84.5,-22.9,1.35%
O=C(Nc1cccc(Cl)c1)Oc1cccnc1,-5.1%,-29.9%,7.7%,-4.55,-2.85,-12.6%
CCOC(=O)NN(C(=O)OCC)c1c(NC)n(C)c(=O)n(C)c1=O,-23.4%,7.1%,-7.7%,-23.8,11.1,13.3%
CCC(=O)Nc1nn[nH]n1,-11.5%,-1.5%,-3.75%,4.75,7.9,-2.15%
CC(C)N(C(=S)[S-])C(C)C.CC(C)N(C(=S)[S-])C(C)C.[Zn],96.8% (active),96.8% (active),97.8% (active),24.1,59.5,97% (active)
CSc1nc(N)n2nc(C)cc2n1,-9.3%,-13.7%,10.2%,6.9,33.3,-3.8%
Cc1ccccc1N(C(=O)C(=O)O)c1ccccc1C,1.35%,7.75%,8%,7.95,-0.5,0.15%
CCNCC1COc2ccccc2O1 (centres undefined),-0.3%,3%,-7%,-15.8,-4.8,-1%
COc1ccc(N2C(=O)[C@@H](N=[N+]=[N-])[C@@H]2[C@H]2COC(C)(C)O2)cc1,1.95%,-14.3%,1.3%,5,3.35,9%
CN(C)C(=S)Nc1ccc(S(=O)(=O)N2CCCCC2)cc1,-7.9%,-28.4%,-2.7%,1.15,-16.4,-7.85%
CC(SC(C)c1ccccc1)c1ccccc1 (centres undefined),-5.8%,-16.6%,-8.65%,-11.9,-8.1,3.65%
COc1ccc2c(c1)OC(C)(C)C(c1ccccc1)=C2c1ccc2c(c1)NCCO2,1%,-2.35%,11.1%,-38.5,-22.6,32.2%
CC(C)OC(=O)c1cccnc1,16.5%,2.2%,7.05%,-39,-1.35,-2.45%
Nc1c(Cl)ncnc1NCCCCCO,-5.35%,-4%,-8.75%,-23.7,-6.95,-1.95%
CC(=O)Nc1cc2c(cc1Br)-c1ccc(Br)cc1C2,32.4%,8.4%,11.8%,15.6,-2.45,14.4%
Cc1ccccc1N=Nc1c(-c2ccccc2)nn(C(N)=S)c1-c1ccccc1,36.2%,7.2%,24.1%,4.05,0.95,19%
